# According to PubChem BioAssay (EPA / NIEHS):
# Calls of active or inactive are those of the source. Rule for the calls: active = hit-call score of the fitted dose curve at least 0.9, where 1 is the maximum; inactive = score below 0.9.
# Read-out: Glutathione S-transferase M3 (GSTM3), GSTM3 (gene 2947)
# Assay: LTEA_HepaRG_GSTM3: Life Technologies and Expression Analysis (LTEA) Assay for Glutathione S-transferase M3 (GSTM3) using HepaRG (AID 2283501)
# Conditions: mRNA level, 48 h; actives raise or lower the signal
# Summary of the method: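 qRT-PCR read-out of GSTM3 transcript, normalized to three housekeeping genes, from human HepaRG cells after 48 h chemical exposure. Eight-point half-log series, top 100 uM, 0.5% DMSO vehicle; gain or loss fitted relative to DMSO baseline.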
# Hypoxia-inducible factor 1-alpha (Homo sapiens), sequence (Q16665 whole entry, looked up): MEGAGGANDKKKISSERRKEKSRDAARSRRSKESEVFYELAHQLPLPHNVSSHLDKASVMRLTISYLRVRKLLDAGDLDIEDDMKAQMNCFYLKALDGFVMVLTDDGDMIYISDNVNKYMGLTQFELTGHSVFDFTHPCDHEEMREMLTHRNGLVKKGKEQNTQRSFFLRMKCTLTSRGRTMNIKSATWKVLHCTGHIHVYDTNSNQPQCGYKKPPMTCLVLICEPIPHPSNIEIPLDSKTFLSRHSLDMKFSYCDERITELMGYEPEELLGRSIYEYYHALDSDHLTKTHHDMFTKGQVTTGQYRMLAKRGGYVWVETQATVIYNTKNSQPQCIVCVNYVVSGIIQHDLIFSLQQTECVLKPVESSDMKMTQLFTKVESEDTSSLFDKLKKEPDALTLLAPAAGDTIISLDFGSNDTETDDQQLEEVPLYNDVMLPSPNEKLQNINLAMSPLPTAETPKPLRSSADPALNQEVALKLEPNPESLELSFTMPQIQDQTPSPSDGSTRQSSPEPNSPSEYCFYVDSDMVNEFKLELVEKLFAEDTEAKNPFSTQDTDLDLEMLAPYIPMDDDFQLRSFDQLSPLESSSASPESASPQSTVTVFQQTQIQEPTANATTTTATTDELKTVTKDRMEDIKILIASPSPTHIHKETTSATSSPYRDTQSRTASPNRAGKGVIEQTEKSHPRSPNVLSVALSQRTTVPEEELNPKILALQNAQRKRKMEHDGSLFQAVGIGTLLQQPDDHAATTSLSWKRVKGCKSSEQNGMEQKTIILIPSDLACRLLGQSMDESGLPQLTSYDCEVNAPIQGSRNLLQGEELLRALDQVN
SMILES,outcome,AC50
CCCCCCCCCCCC(=O)OC,inactive,
Cc1ccc(C(C)C)c(O)c1,inactive,
CCCCCCOCCO,inactive,
O=C(OCCCCCOC(=O)c1ccccc1)c1ccccc1,,1.62 µM (active)
CNCc1cc(F)ccc1Oc1ccc(Cl)c(Cl)c1,inactive,
COC(=O)c1ccc(O)cc1,inactive,
NC(=O)Cn1c(=O)cc(CCN2CCN(c3nccc4sccc34)CC2)c2ccc(F)cc21,inactive,

# Read-out: Heat shock 70 kDa protein 1 (HSPA1A), gene 3303
# Assay: LTEA_HepaRG_HSPA1A: Life Technologies and Expression Analysis (LTEA) Assay for Heat shock 70 kDa protein 1 (HSPA1A) using HepaRG (AID 2283502)
# Conditions: mRNA level, 48 h; actives raise or lower the signal
# Summary of the method: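 Human HepaRG cells in serum-free induction medium were exposed in duplicate for 48 h to 8 half-log concentrations, highest 100 uM, in 0.5% DMSO. HSPA1A mRNA read by TaqMan qRT-PCR, normalized to ACTB, GAPDH, POLR2A, fitted bidirectionally against DMSO.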
SMILES,AC50,outcome
CCc1c(C(=O)NN2CCCCC2)nn(-c2ccc(Cl)cc2Cl)c1-c1ccc(Br)cc1,86.3 µM (active),
CCCCN(CCCC)CCCC,,inactive
CCCc1cc(=O)[nH]c(=S)[nH]1,,inactive
CC1(C)CC(N=C=O)CC(C)(CN=C=O)C1 (configuration not stated),,inactive
C=CCc1ccc(O)c(OC)c1,,inactive
CCCCCCC(=O)OCC,,inactive
C[C@]12C=CC(=O)C=C1CC[C@@H]1[C@@H]2C(=O)C[C@@]2(C)[C@H]1CC[C@]2(O)C(=O)CO,,inactive
O=c1c(O)c(-c2ccc(O)c(O)c2)oc2cc(O)cc(O)c12,,inactive
COc1ccc2c(c1)c(CC(=O)O)c(C)n2C(=O)c1ccc(Cl)cc1,,inactive
COc1ccc(S(=O)(=O)N2C(=O)[C@@](c3ccccc3OC)(N3C[C@H](O)C[C@H]3C(=O)N(C)C)c3cc(Cl)ccc32)c(OC)c1,83 µM (active),
CCCCCCOCCO,,inactive
CNCc1cc(F)ccc1Oc1ccc(Cl)c(Cl)c1,78.4 µM (active),
COC(=O)c1ccc(O)cc1,,inactive
NC(=O)Cn1c(=O)cc(CCN2CCN(c3nccc4sccc34)CC2)c2ccc(F)cc21,21.9 µM (active),

# Read-out: Hypoxia-inducible factor 1-alpha (Homo sapiens) (UniProt Q16665)
# Assay: LTEA_HepaRG_HIF1A: Life Technologies and Expression Analysis (LTEA) Assay for Hypoxia-inducible factor 1 (HIF1A) Trancription factor using HepaRG (AID 2283503)
# Conditions: mRNA level, 48 h; actives raise or lower the signal
# Summary of the method: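 Differentiated HepaRG cells in serum-free induction medium exposed 48 h, in duplicate, to 8-point half-log series from 100 uM in 0.5% DMSO. HIF1A mRNA measured by TaqMan qRT-PCR, normalized to ACTB/GAPDH/POLR2A, fitted bidirectionally versus DMSO.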
SMILES,outcome,AC50
CCOC(=O)CCC(=O)OCC,inactive,
CCc1c(C(=O)NN2CCCCC2)nn(-c2ccc(Cl)cc2Cl)c1-c1ccc(Br)cc1,,86.6 µM (active)
CCCCCCCCCCO,inactive,
CCCCN(CCCC)CCCC,inactive,
Oc1ccc2ccccc2c1N=Nc1ccccc1,inactive,
CC1(C)CC(N=C=O)CC(C)(CN=C=O)C1 (configuration not stated),inactive,
Cc1cccc([N+](=O)[O-])c1C,inactive,
Cc1cc(=O)[nH]c(=S)[nH]1,inactive,
C=CCOC(=O)c1ccccc1C(=O)OCC=C,inactive,
C=CCc1ccc(O)c(OC)c1,inactive,
CCCCCCC(=O)OCC,inactive,
CCNc1cccc(C)c1,inactive,
C[C@]12C=CC(=O)C=C1CC[C@@H]1[C@@H]2C(=O)C[C@@]2(C)[C@H]1CC[C@]2(O)C(=O)CO,inactive,
COc1ccc2c(c1)c(CC(=O)O)c(C)n2C(=O)c1ccc(Cl)cc1,inactive,
COc1ccc(S(=O)(=O)N2C(=O)[C@@](c3ccccc3OC)(N3C[C@H](O)C[C@H]3C(=O)N(C)C)c3cc(Cl)ccc32)c(OC)c1,,69.1 µM (active)
CCCCCCCCCCCC(=O)OC,inactive,
Cc1ccc(C(C)C)c(O)c1,inactive,
CCCCCCOCCO,inactive,
O=C(OCCCCCOC(=O)c1ccccc1)c1ccccc1,inactive,
CNCc1cc(F)ccc1Oc1ccc(Cl)c(Cl)c1,inactive,
COC(=O)c1ccc(O)cc1,inactive,
NC(=O)Cn1c(=O)cc(CCN2CCN(c3nccc4sccc34)CC2)c2ccc(F)cc21,,13.1 µM (active)

# Read-out: 3-Hydroxy-3-Methylglutaryl-CoA Synthase 2 (HMGCS2), HMGCS2 (gene 3158)
# Assay: LTEA_HepaRG_HMGCS2: Life Technologies and Expression Analysis (LTEA) Assay for 3-Hydroxy-3-Methylglutaryl-CoA Synthase 2 (HMGCS2) using HepaRG (AID 2283504)
# Conditions: mRNA level, 48 h; actives raise or lower the signal
# Summary of the method: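 qRT-PCR read-out of HMGCS2 transcript, normalised to three housekeeping genes, in HepaRG cells after 48 h chemical exposure. Eight-point curves from 100 uM, half-log dilutions, 0.5% DMSO vehicle; gain or loss fitted relative to DMSO baseline.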
SMILES,outcome,AC50
CCOC(=O)CCC(=O)OCC,inactive,
CCc1c(C(=O)NN2CCCCC2)nn(-c2ccc(Cl)cc2Cl)c1-c1ccc(Br)cc1,,23.7 µM (active)
Nc1nc(N)c2nc(CNc3ccc(C(=O)N[C@@H](CCC(=O)O)C(=O)O)cc3)cnc2n1,inactive,
CCCCCCCCCCO,inactive,
CCCCN(CCCC)CCCC,inactive,
Oc1ccc2ccccc2c1N=Nc1ccccc1,,14.8 µM (active)
CCOC(=O)C(C)(C)Oc1ccc(Cl)cc1,,9.92 µM (active)
CCCc1cc(=O)[nH]c(=S)[nH]1,inactive,
CC1(C)CC(N=C=O)CC(C)(CN=C=O)C1 (configuration not stated),inactive,
CCOc1ccc2c(c1)C(C)=CC(C)(C)N2,,20 µM (active)
Cc1cccc([N+](=O)[O-])c1C,inactive,
O=c1[nH]cc(F)c(=O)[nH]1,,51 µM (active)
Cc1cc(=O)[nH]c(=S)[nH]1,inactive,
Nc1ccc(S(=O)(=O)c2ccc(N)cc2)cc1,inactive,
C=CCOC(=O)c1ccccc1C(=O)OCC=C,inactive,
C=CCc1ccc(O)c(OC)c1,inactive,
CCCCCCC(=O)OCC,inactive,
CCNc1cccc(C)c1,inactive,
C[C@]12C=CC(=O)C=C1CC[C@@H]1[C@@H]2C(=O)C[C@@]2(C)[C@H]1CC[C@]2(O)C(=O)CO,inactive,
O=c1c(O)c(-c2ccc(O)c(O)c2)oc2cc(O)cc(O)c12,inactive,
COc1ccc2c(c1)c(CC(=O)O)c(C)n2C(=O)c1ccc(Cl)cc1,inactive,
COc1ccc(S(=O)(=O)N2C(=O)[C@@](c3ccccc3OC)(N3C[C@H](O)C[C@H]3C(=O)N(C)C)c3cc(Cl)ccc32)c(OC)c1,,15.8 µM (active)
CCCCCCCCCCCC(=O)OC,inactive,
Cc1ccc(C(C)C)c(O)c1,inactive,
CCCCCCOCCO,inactive,
O=C(OCCCCCOC(=O)c1ccccc1)c1ccccc1,inactive,
CNCc1cc(F)ccc1Oc1ccc(Cl)c(Cl)c1,,88.6 µM (active)
COC(=O)c1ccc(O)cc1,inactive,
NC(=O)Cn1c(=O)cc(CCN2CCN(c3nccc4sccc34)CC2)c2ccc(F)cc21,,50 µM (active)
